Results from PubChem BioAssay (NCI).
Values joined by “and” are separate entries in the source; they are usually repeats but may differ in a detail not shown here. Identical values can stand only once. The panel holds about 83,000 compounds, 20% with a hit somewhere; the sample as a whole holds those more often.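 Growth was measured after 48 h exposure to one concentration of compound in 96-well plates. Values under 10 count as active.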 A number with no mark means an inactive call. Active and inactive are the calls of the source.

Legend:
Assay in all cases: NCI-60 one-dose screen, 48 h (100 = growth as untreated, 0 = no growth, -100 = all killed)
Settings in all cases: 10 µM unless noted
DU-145 prostate = system: DU-145 prostate
K-562 leukemia = system: K-562 leukemia
MALME-3M melanoma = system: MALME-3M melanoma
MDA-MB-231 breast = system: MDA-MB-231 breast
RXF 393 renal = system: RXF 393 renal
SF-268 CNS = system: SF-268 CNS
SF-295 CNS = system: SF-295 CNS
SF-539 CNS = system: SF-539 CNS
UACC-257 melanoma = system: UACC-257 melanoma
M14 melanoma = system: M14 melanoma

| Compound | growth (DU-145 prostate) | growth (K-562 leukemia) | growth (MALME-3M melanoma) | growth (MDA-MB-231 breast) | growth (RXF 393 renal) | growth (SF-268 CNS) | growth (SF-295 CNS) | growth (SF-539 CNS) | growth (UACC-257 melanoma) | growth (M14 melanoma) |
| --- | --- | --- | --- | --- | --- | --- | --- | --- | --- | --- |
| O=C1/C(=C/c2cn(-c3ccccc3)nc2-c2ccccc2)SC(=S)N1c1ccccc1 | 102% | 104% | 94.5% | 89.1% | 107% | 99.1% | 97.5% | 94.5% | 107% | 97.2% |
| COc1ccc(CN2CCc3c(Cl)nc(N)nc3C2=O)c(OC)c1 | 20.8% [100 µM] | 14.8% [100 µM] | 27.8% [100 µM] | 6.36% [100 µM] (active) | -20.2% [100 µM] (active) | -22.4% [100 µM] (active) | 41.6% [100 µM] | -25.3% [100 µM] (active) | 25.5% [100 µM] | -70.8% [100 µM] (active) |
| O=C(/C=C\c1ccc(Cl)c(Cl)c1)c1ccccc1 | 84.3% and 109% | 32.7% and 95.9% | 104% and 115% | 108% and 99.7% | 86.3% and 110% | 98.4% and 103% | 97.5% and 99.2% | 111% and 110% | 97.7% | 97.2% and 115% |
| CN1CCN(c2ccc(Nc3ncc(C(N)=O)c(NCCCNC(=O)C4CCC4)n3)cc2)CC1 | 67.6% | 41.7% | 76.6% | 11.6% | 20.4% | 80.6% | 81.3% | 11.1% | 119% | 80% |
| COC(=O)c1nc(-c2ccc(C)cc2)oc1S(=O)(=O)c1ccc(Cl)cc1 | 113% | 9.37% (active) | 31% | 87% | 120% | 97.1% | 108% | 96.6% | 100% | 79.7% |
| Cc1ccc(-c2nc3nc(-c4ccccc4)nc(N4CCN(S(=O)(=O)c5ccccc5)CC4)c3o2)cc1 | 96.6% | 97.7% | 84.2% | 72.4% | 66.3% | 66.8% | 74.7% | 52.5% | 99% | 96.7% |
| CCCCC#Cc1c(/C=C(\CCCC)SCC)n(C)c(=O)[nH]c1=O | 110% | 72.2% | 112% | 102% | -12.1% (active) | 93.7% | 114% | 98.4% | 98.9% | 105% |
| Nc1ncc(-c2ccc3ncnc(N4CCc5ccc(Cl)cc54)c3c2)cc1C(F)(F)F | 17.6% | 30.5% | -0.57% (active) | 21.8% | -38.8% (active) | 22.4% | 19.3% | 2.93% (active) | 29.3% | 26.7% |
| C[C@@H]1O[C@@H](O[C@H]2[C@@H](OC(=O)[C@]34CCC(C)(C)C[C@H]3C3=CC[C@@H]5[C@@]6(C)C[C@H](O)[C@H](O[C@@H]7O[C@H](CO)[C@@H](O)[C@H](O)[C@H]7O)[C@@](C)(CO)[C@@H]6CC[C@@]5(C)[C@]3(C)C[C@H]4O)OC[C@@H](O)[C@@H]2O)[C@H](O)[C@H](O[C@@H]2OC[C@@H](O)[C@H](O[C@@H]3OC[C@](O)(CO)[C@H]3O[C@@H]3OC[C@@H](O)[C@H](O)[C@H]3O)[C@H]2O)[C@H]1O[C@@H]1OC[C@](O)(CO)[C@H]1O | 78.5% | 58.2% | 89.9% | 74.1% | 70.7% | 85.7% | 62.3% | 85.5% | 56.2% | 75.9% |
| CCOC(=O)c1ccc(Nc2ncnc3c2cnn3-c2cccc(F)c2)cc1 | 106% | 96.7% | 103% | 93.3% | 105% | 94.2% | 100% | 98.5% | 99.6% | 99.1% |
| C/C(=C(\c1ccc(OCCN2CCOCC2)cc1)c1ccc(OC(=O)C2CCCCC2)cc1)c1ccc(Cl)cc1 | 103% | 66.1% | 104% | 98.8% | 94.9% | 95.8% | 106% | 105% | 99% | 87.4% |
| COc1nc(=O)n(C2C=CC(=O)O2)cc1F (stereo not given) | 81.1% | 40.8% | 45.5% | 100% | 80.7% | 85.7% | 98.2% | 99.1% | 88.8% | 69.9% |
| O=C(c1cccc(Br)c1)N1CCN(c2ccnc3cc(Cl)ccc23)CC1 | 93.3% | 68.1% | 94.3% | 91.7% | 87% | 91.5% | 87% | 96.9% | 85.8% | 98.6% |
| O=C(Nc1ncc(Cc2cccc(C(F)(F)F)c2)s1)c1ccc(-n2cnnn2)cc1 | 60.3% | 21% | 62.6% | 96.9% | 103% | 55.4% | 32.2% | 47.9% | 46.8% | 41.4% |
| Cc1cnc(C(=O)NNc2nc3sc4c(c3c(=O)[nH]2)C(C)CCC4)cn1 (stereo not given) | 22.6% | 14% | 15.9% | 42.8% | 6.15% (active) | 16.7% | 23.4% | 10.1% | 1.78% (active) | 0.29% (active) |
| Cc1ccc(-c2nc3nc(-c4ccc(F)cc4)nc(N4CCCNCC4)c3o2)cc1 | -94.8% (active) | -28.4% (active) | -72.7% (active) | -85.1% (active) | -79.8% (active) | -65.7% (active) | -86.3% (active) | -97.9% (active) | -72.2% (active) | -86.6% (active) |
| O=C(Cn1cc(CN2CCN(c3ccnc4cc(Cl)ccc34)CC2)nn1)Nc1cccc([N+](=O)[O-])c1 | 100% | 68.8% | 102% | 64.8% | 77.2% | 84.6% | 100% | 88.7% | 98.3% | 103% |
| CN(C)CC1(C)Cc2ccsc2C1O (stereo not given) | 116% and 97.1% | 104% and 92.8% | 98.8% | 113% and 111% | 108% and 109% | 113% and 102% | 121% and 115% | 93.4% and 105% | 108% and 110% | 111% and 108% |
| O/N=C(/c1ccccc1)c1ccc2c3c(cccc13)CC2 | 107% and 105% | 42.4% and 34.2% | 87.6% and 91.9% | 82.7% and 82.1% | 81.9% and 64.7% | 105% and 94.6% | 82.1% and 83.3% | 111% and 90.5% | 83.2% and 87.2% | 95.3% and 90.9% |
| CCn1cc(C(=O)NN=C2CCCC2)c(=O)c2ccc(C)nc21 | 109% | 93.1% | 91.8% | 93.3% | 103% | 93.4% | 92.8% | 96.2% | 90.1% | 102% |
| CCN1CCN(C(=O)[C@]23CC[C@@H](C)[C@H](C)[C@@H]2C2=CC[C@@H]4[C@@]5(C)CCC(=O)C(C)(C)[C@@H]5CC[C@@]4(C)[C@]2(C)CC3)CC1 | 41.5% | 2.78% (active) | -85.7% (active) | -28.6% (active) | -6.14% (active) | 39.7% | 24.8% | -79.8% (active) | -23.9% (active) | -41.6% (active) |
| CCNC(=O)Nc1ncccc1OCc1ccc(F)cc1 | 97.8% | 99.6% | 106% | 115% | 125% | 94.3% | 97.8% | 102% | 102% | 109% |
| NNCCc1ccccc1 | 122% and 108% | 91.5% and 105% | 82.1% | 93.4% and 83.5% | 122% and 80.3% | 108% and 96.1% | 106% and 92% | 96.9% | 121% | 101% and 96.1% |
| CC/C(=C(/c1ccc(Cl)cc1)c1ccc(OCCN2CCOCC2)cc1)c1ccccc1 | 98.4% | 63.7% | 104% | 95.5% | 107% | 90.5% | 97.1% | 104% | 98.8% | 99.5% |
| COc1ccc(/C=C(\C#N)c2cc3ccccc3[nH]2)cc1 | 31.1% | 11.4% | 52% | 51.9% | 48% | 39.1% | 35.7% | 21.3% | 52.2% | 1.53% (active) |
| Cc1ccc(NC(=O)c2ccc(CN3CCN(C)CC3)cc2)cc1Nc1nccc(-c2cccnc2)n1 | 85.6% and 88.2% | 2.02% (active) | 114% and 79.6% | 88.8% and 81.3% | 94.3% and 69.3% | 104% and 74.5% | 84.9% and 66.4% | 75.5% and 38.2% | 97.2% and 29.6% | 113% and 82.7% |
| O=C1Nc2ccccc2/C1=C/c1cccn1CCCCCn1c2ccccc2c(=O)c2ccccc21 | 97.9% | 52.1% | 84.5% | 69.3% | 89.2% | 83.3% | 93.1% | 94.2% | 106% | 73.3% |
| CC(=O)N1N=C(c2ccc(Nc3nc(Nc4ccc(F)cc4)nc(Nc4ccc(F)cc4)n3)cc2)CC1c1ccccc1 (stereo not given) | 116% | 80.1% | 76.2% | 80.1% | 60.6% | 86.1% | 132% | 110% | 108% | 85% |
